Measured values from PubChem BioAssay (NCI).
The panel holds about 79,000 compounds, 15% with a hit somewhere; the sample as a whole holds those more often. A number with no mark means an inactive call. Active and inactive are the calls of the source. Cut-off read from the data, not from the text of the source: active = growth inhibition above about 70%; inactive = the rest.

Tests used:
[1] = NCI Yeast Anticancer Drug Screen. Data for the rad50 strain (AID 155);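 note: 0% = growth of vehicle-only cultures of the same strain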; conditions: S. cerevisiae rad50 strain growth inhibition, stronger effect = higher value
In short: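 DNA repair mutant yeast, compound exposure, growth read-out; inhibition is taken relative to vehicle.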

[2] = NCI Yeast Anticancer Drug Screen. Data for the mec2-1 strain (AID 157); conditions: S. cerevisiae mec2-1 strain, stronger effect = higher value
In short: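 Compounds were applied to mec2-1 yeast cells. Their growth was then compared with that of vehicle-treated cultures to give growth inhibition.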

[3] = NCI Yeast Anticancer Drug Screen. Data for the sgs1 mgt1 strain (AID 161);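 note: 0% = growth of cultures given vehicle only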; conditions: S. cerevisiae sgs1 mgt1 strain, stronger effect = higher value
In short: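 Compounds are added to genetically altered yeast, and growth is compared with cultures given vehicle alone to give percent inhibition.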

[4] = NCI Yeast Anticancer Drug Screen. Data for the cln2 rad14 strain (AID 165);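 note: 0% = growth equal to vehicle treated cultures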; conditions: S. cerevisiae cln2 rad14 strain, stronger effect = higher value
In short: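 Strain: cln2 rad14 yeast, altered in cell cycle control and DNA damage repair. Read-out: growth inhibition vs vehicle.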

[5] = NCI Yeast Anticancer Drug Screen. Data for the bub3 strain (AID 167); conditions: S. cerevisiae bub3 mutant strain, stronger effect = higher value
In short: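 In this screen, a yeast mutant lacking normal mitotic checkpoint function is challenged with compound. Relative growth versus vehicle gives the inhibition value.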

[6] = NCI Yeast Anticancer Drug Screen. Data for the mlh1 rad18 strain (AID 175); conditions: S. cerevisiae mlh1 rad18 strain growth inhibition, stronger effect = higher value
In short: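 A repair-deficient yeast strain is exposed to test compound, and growth is scored relative to vehicle-treated controls.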

[7] = at 5.0 µM (retest, dose inferred, filed as 0.5)
[8] = at 50.0 µM (retest, dose inferred, filed as 5.0)

SMILES	growth inhibition [1, 7]	growth inhibition [1, 8]	growth inhibition ([1]; at 50.0 µM)	growth inhibition [2, 7]	growth inhibition [2, 8]	growth inhibition ([2]; at 50.0 µM)	growth inhibition [3, 7]	growth inhibition [3, 8]	growth inhibition ([3]; at 50.0 µM)	growth inhibition [4, 7]	growth inhibition [4, 8]	growth inhibition ([4]; at 50.0 µM)	growth inhibition [5, 7]	growth inhibition [5, 8]	growth inhibition ([5]; at 50.0 µM)	growth inhibition [6, 7]	growth inhibition [6, 8]	growth inhibition ([6]; at 50.0 µM)
O=C1CN(/N=C\c2ccc([N+](=O)[O-])o2)C(=O)N1	11%	48%	56.5%	4%	29%	15.2%	2%	39%	41%	-5%	18%	-8.35%	3%	26%	27.5%	19%	65%	69.8%
Cc1cc2ccccc2c[n+]1Cc1ccc2ccccc2n1	-6%	-1%	53.6%	9%	45%	29.4%	-13%	12%	65.4%	-8%	-24%	21.6%	-5%	23%	49.3%	1%	41%	69.3%
Cc1c(N=Nc2ccc(Cl)cc2)c(-c2ccccc2)n(C2OC(CO)C(O)C(O)C2O)c(=S)c1C#N (configuration not stated)	-9%	89% (active)	96.6% (active)	-13%	96% (active)	97.2% (active)	18%	48%	97.5% (active)	18%	95% (active)	97.1% (active)	-2%	95% (active)	97.3% (active)	-7%	96% (active)	97.4% (active)
O=[N+]([O-])c1c(O)cccc1O	45%	98% (active)	99% (active)	17%	99% (active)	99.2% (active)	29%	99% (active)	99.2% (active)	24%	99% (active)	98% (active)	14%	99% (active)	98.9% (active)	36%	99% (active)	98.5% (active)
C=CCc1cc(C(=O)OCC)cc(OC)c1O	78% (active)	97% (active)	5.15%	22%	98% (active)	-1.1%	34%	91% (active)	3.9%	20%	95% (active)	-23.4%	19%	95% (active)	74% (active)	44%	97% (active)	-0.35%
OC(C/C(CNNc1ccccc1)=N/Nc1ccccc1)(C(F)(F)F)C(F)(F)F	6%	-9%	71.2% (active)	-2%	76% (active)	83.8% (active)	-6%	5%	69.2%	2%	75% (active)	55.4%	-1%	59%	74.6% (active)	14%	78% (active)	89% (active)
CCCCCCCCCCCCCCCCP(=O)([O-])OCC[N+](C)(C)C	-34%	99% (active)	80.8% (active)	-32%	99% (active)	87.3% (active)	0%	99% (active)	89.2% (active)	-27%	99% (active)	89.5% (active)	-32%	98% (active)	88.5% (active)	-26%	98% (active)	91.5% (active)
C/C=C1/C=CC2c3[nH]c4ccccc4c3CCN2C1 (configuration not stated)	-152%	-150%	5.35%	-51%	-57%	-0.8%	-62%	-67%	2.95%	-62%	-72%	38%	-73%	-81%	-13.4%	-137%	-107%	13%
CC1CCCC(C)C1=O (configuration not stated)	4%	3%	8.7%	-4%	0%	-12.2%	-7%	3%	-13.4%	3%	7%	13.8%	5%	10%	3%	2%	3%	-4.35%
